HPGD block – HPGD (human) dehydrogenase inhibition | P15428 | purified HPGD, NADH fluorescence kinetic, PGE2 substrate | Potency, µM, most hits filed as inhibitors | 150,000 tested, 4.3% active | AID 894
Target sequence (P15428 whole entry, looked up): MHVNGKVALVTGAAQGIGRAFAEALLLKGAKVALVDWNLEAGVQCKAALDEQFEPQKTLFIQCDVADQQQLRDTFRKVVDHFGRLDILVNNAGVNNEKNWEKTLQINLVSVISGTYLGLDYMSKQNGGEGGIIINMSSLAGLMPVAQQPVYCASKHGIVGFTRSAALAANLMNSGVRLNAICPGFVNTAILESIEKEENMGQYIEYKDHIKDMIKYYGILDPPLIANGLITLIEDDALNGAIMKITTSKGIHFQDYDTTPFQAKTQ
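NADH formation kinetics: reaction with 30 uM PGE2 and 1 mM NAD+ (final), 20 nM enzyme, Tris-HCl pH 8 with Tween 20, after 15 min compound preincubation at room temperature. Fluorescence change, last versus first of five reads.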
ALDH1A1 inh – blocks purified human ALDH1A1 activity | P00352 | Purified ALDH1A1, NADH fluorescence, propionaldehyde substrate | Potency, µM (series often up to 75.3 µM), usual class: inhibitors | 220,000 tested, 7.3% active | AID 1030
PNC assembly inh – blocks assembly of the perinucleolar compartment; PC3M PTB-GFP, PNC prevalence imaging, 16 h; hits give low values; activity change (PNC), negative = inhibition, % at 10 µM; 140,000 tested, 3.1% active;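 active = readout at or below -70, meaning at least 70% loss of cells showing the perinucleolar compartment, a nuclear body marking cancer cells; inconclusive = readout between -30 and a set limit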
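Compounds are pinned in duplicate onto adhered PC3M cells stably expressing GFP-tagged PTB and incubated 16 h at 37 C. Cells are then fixed, nuclei stained with Hoechst, and PNC-positive cells counted.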
Numbers stand for hits; 0 = inactive; ? = inconclusive; - = no result shown; [ ] = dose if it differs, or a comment. Compounds with a hit are over-represented: about 11% of the library has one in this group of screens. Unless noted, calls come from the whole dose curve; as a rule, active = well fitted inhibition curve with a large enough effect (not every such curve was filed as active); inconclusive = small, poorly fitted or top-dose-only effect, or another doubt; inactive = no such curve, though single readings can be large or run the other way.

SMILES	HPGD block	ALDH1A1 inh	PNC assembly inh
Cc1ccc(S(=O)(=O)/N=C2/C=C(Sc3ncn[nH]3)C(=O)c3ccccc32)c(C)c1	1.4µM	13µM	0
CCOC(=O)/C(=C\c1ccc(Cl)cc1)c1nc2sc(C)c(C)c2c(=O)[nH]1	22.4µM	25.1µM	0
Cc1ccc(OCC(=O)Nc2ccccc2Sc2ccccc2)c([N+](=O)[O-])n1	0	0	-107.4
Cc1cccc(C)c1-n1c(C)cc(/C=N/NC(N)=S)c1C	0	?	0
Cc1cnc(CNc2cc(-c3ccoc3)ncn2)cn1	0	?	-
Cc1ccc(C(=O)CSc2ncn[nH]2)cc1	?	?	0
CC(C)(C)n1nnnc1C(c1ccc(F)cc1)N(Cc1ccc(F)cc1)Cc1ccco1 (centres undefined)	0	0	0
Cc1cccc(N=C2NN=C(c3ccccc3F)CS2)c1C	-	0	-
CN(C)S(=O)(=O)c1ccc(Cl)c(NC(=O)COC(=O)C2CSC3(C)CCC(=O)N23)c1 (centres undefined)	0	?	0
COc1cc(/C=C/C(=O)OCC(=O)c2c(N)n(C)c(=O)n(C)c2=O)ccc1OC(F)F	-	0	-
COC(=O)/C(=C1/OC(=O)C(c2ccccc2)=C1O)c1ccccc1	0	0	-
Cc1cc(C)n2c(SCC(=O)Nc3ncc(C(F)(F)F)cc3Cl)nnc2n1	0	12.6µM	0
COc1ccc(NC(=O)Cn2c(CCC(=O)O)ccc2-c2ccc(C)cc2)cc1	-	0	-
Cc1cc(C)n2c(SCC(=O)Nc3ccc(F)cc3)nnc2n1	-	14.1µM	-
CN(C)S(=O)(=O)c1cccc(C(=O)OCC(=O)NCc2ccc3c(c2)OCO3)c1	-	0	-
CCCc1cc(=O)[nH]c(SCc2ccccc2)n1	16µM	?	0
COC(=O)N1CCC2(CCCN(C(c3ccccc3)c3ccccc3)C2)CC1	0	0	-
CCN(CC)CCCN1C(=O)C(O)=C(C(=O)c2cc3cccc(OC)c3o2)C1c1ccncc1 (centres undefined)	0	?	0
S=C(Nc1cccc(Cl)c1Cl)Nn1cnnc1	25µM	2.8µM	0
CCOc1ccc(NC(=NCc2ccc3c(c2)OCO3)SC2CC(=O)N(c3ccc(OCC)cc3)C2=O)cc1 (centres undefined)	0	0	0
Cc1ccc(C(=O)OCC(=O)c2cc(C)n(CC3CCCO3)c2C)cc1 (centres undefined)	-	0	-
O=C1C2C3C=CC(O3)C2C(=O)N1CC(O)c1ccccc1 (centres undefined)	0	?	0
O=C(Nc1ccccc1C(=O)O)/C(=C/c1ccc([N+](=O)[O-])cc1)NC(=O)c1ccc(Br)o1	-	10µM	-
COCCn1c(SCC(=O)NNC(=O)c2ccc(OC)c(OC)c2)nc2ccccc2c1=O	-	0	-
Cc1ccc2cc(CN(CCN3CCOCC3)Cc3nnnn3Cc3ccco3)c(=O)[nH]c2c1C	0	5.01µM	0
SMILES	HPGD block	ALDH1A1 inh	PNC assembly inh
Cc1cc(C)c(S(=O)(=O)N(CC(=O)NCc2cccnc2)C2CCCCC2)c(C)c1	0	0	-88
Cc1cc2nc(-c3ccco3)cc(C(F)(F)F)n2n1	0	14µM	?
CCOC(=O)CSc1nc2ccccc2c(=O)n1CCC(=O)NCCc1ccc(OC)c(OC)c1	0	?	0
COC(C)(C)[C@]12CC(O)(c3ccccc3)ON1[C@H]1CCCCC1N2O (some centres undefined)	0	0	0
CCSC1=C(C#N)C(c2cccc(O)c2)CC(=O)N1 (centres undefined)	0	0	0
COc1ccc(-n2c(C)cc(C(=O)Cn3nnc4ccccc4c3=O)c2C)cc1	0	0	?
CCC(c1nnnn1CCc1ccccc1)N1CCN(C(=O)c2ccco2)CC1 (centres undefined)	0	?	0
CC(=NCCCn1ccnc1)c1c(C)[nH]n(-c2ccc([N+](=O)[O-])cc2)c1=O	-	0	-
Cc1c(NC(=O)C2CCCNC2=O)c(=O)n(-c2ccccc2)n1C (centres undefined)	0	0	0
CC1(C)CC(=O)C(C=Nc2ccc3[nH]ncc3c2)=C(O)C1	0	?	?
Nc1ccccc1N=Nc1c(S(=O)(=O)O)cc2cc(S(=O)(=O)O)cc(O)c2c1O	0	0[13.5 µM]	-
CC1=NN(C(=O)Cn2nc([N+](=O)[O-])cc2C)C(O)(C(F)(F)F)C1 (centres undefined)	0	0	0
Cc1nn2c(c1-c1ccc(Cl)cc1)N=C(c1ccco1)CC2c1ccccc1 (centres undefined)	0	?	0
COC(=O)c1ccc(C(=S)N2CCCCC2)cc1	-	0	-
O=C(CN1CCN(c2ccccn2)CC1)Nc1ccc(F)cc1	0	?	0
Cc1ccc(NS(=O)(=O)c2cc(NC(=O)C(C)Oc3ccccc3)ccc2C)c(C)c1 (centres undefined)	0	0	0
CSCCC(NS(=O)(=O)/C=C/c1ccccc1)C(=O)O (centres undefined)	-	0	-
c1ccc(-c2nnc(CN3CCCc4ccccc43)o2)cc1	?	8.9µM	0
CN(C)S(=O)(=O)c1cccc(NC(=S)NCc2ccco2)c1	-	32µM	-
CC1(C)S[C@@H]2[C@H](NC(=O)[C@@H](N)c3ccccc3)C(=O)N2[C@H]1C(=O)O[C@H]1OC(=O)c2ccccc21	?	2.8µM	-
CCN(CC)CCNC(=O)CSc1c2c(nc3cc(Cl)ccc13)CCCC2	-	0	-
CN(CC(=O)N1CCCc2c1c(=O)oc1ccc(O)cc21)Cc1ccccc1	0	13µM	?
COc1cc(C(=O)OCCNC(=O)c2ccncc2)cc(OC)c1OC	0	0	-110.8
COC(=O)[C@@]1(Cc2ccccc2)[C@H]2c3cc(C(=O)N(C)C)n(CCO)c3C[C@H]2CN1C(=O)c1ccccc1	0	0	-
c1ccc(Cc2nn3c(Cn4nnc5ccccc54)nnc3s2)cc1	20µM	25.1µM	0
SMILES	HPGD block	ALDH1A1 inh	PNC assembly inh
C=C(C)C1CC=C(C)/C(=N/NC(=S)Nc2ccccc2)C1 (centres undefined)	0	35.5µM	0
CCOC(=O)c1cc(NC(=O)N2CCCCC2)c(C)nc1C	0	0	?
COc1ccccc1NC(=S)NNC(=O)c1ccncc1	-	0	-
CCC(=O)n1nc(-c2ccco2)nc1N	0	?	0
O=C(O)CCC(=O)N1CCN(c2ccccn2)CC1	?	0	0
Cc1cccc(OCC(=O)Nc2ccc(C(=O)c3ccc(C(=O)O)cc3)cc2)c1	-	0	-
O=C(CN1CCN(c2ccccn2)CC1)Nc1ccc(Oc2ccccc2)cc1	0	25µM	0
Clc1ccc(SCCCCN2CCOCC2)cc1	0	0	0
CCOCC(=O)Nc1nc2ccc(C)cc2s1	0	13µM	-100
O=C(O)c1cc(-c2cccnc2)nc2ccc(Br)cc12	-	0	-
CC1=NN(c2ccc(S(=O)(=O)O)cc2Cl)C(=O)C1	-	11µM	-
C#CC(=O)N(c1cccc(OC)c1)C(C(=O)NC1CCCC1)c1cccs1 (centres undefined)	?	16µM	0
N#CC1=C(N)NC(SCC(=O)Nc2ccccc2)=C(C#N)C12CCCC2	18µM	4.5µM	0
COCCCNC(=O)c1ccc2c(=O)n(CC3CCCO3)c(=S)[nH]c2c1 (centres undefined)	0	?	0
COCCOc1cnn(-c2cc(Oc3ccc(C)cc3)ncn2)c(=O)c1Cl	0	?	0
Cc1ccc(C(=O)N/C(=C\c2ccco2)C(=O)NCCc2c[nH]c3ccccc23)cc1	0	0	?
